# PubChem BioAssay AID1347136 (National Center for Advancing Translational Sciences (NCATS), 2019)
# The other results are listed elsewhere or left out. Inconclusive results are not listed. The source made the active and inactive calls. The call rests on the fitted dose curve; in most records, active means well fitted inhibition curve with a large enough effect; inconclusive means small, poorly fitted or top-dose-only effect; inactive means no such curve, though single readings can be large or run the other way.
# Assay: qHTS of pediatric cancer cell lines to identify multiple opportunities for drug repurposing: Orthogonal 3D viability screen for SJ-GBM2 cells
# Conditions: SJ-GBM2 3D spheroid viability, PI/Hoechst imaging, 72 h
# Description: Drug repurposing or repositioning has been offered as a strategy for drug development in oncology programs. This approach has special potential for childhood cancers and other rare or orphan diseases, where the expected return on new drug development has been a disincentive to pharmaceuticals. […] In this project we exploit the poly-pharmacology of drugs to discover new indications via phenotypic screening of a panel of 19 well-characterized cell lines derived from solid tumors seen in children and adolescents. The goal is to identify approved drugs with previously unrecognized anticancer properties that has the potential to reveal new mechanisms and biological processes involved in carcinogenesis or drug resistance. We employed a titration-based paradigm (quantitative high-throughput screening or qHTS), where all compounds were tested at multiple concentrations for their effect on cell viability. Concentration-response curves (CRCs) were derived directly from the primary screen, and both potency and efficacy values were used to identify compounds with robust bioactivity profiles. […] These two assays will be used to validate active compounds and assess the correlation of compound's potency in 2D vs 3D cultures on selected cell lines. Assay Submitter: Nathalia J. Martinez, National Center for Advancing Translational Sciences, National Institutes of Health, Rockville, MD, USA; email: natalia.martinez@nih.gov Shen, M et al. Quantitative high-throughput phenotypic screening of pediatric cancer cell lines identifies multiple opportunities for drug repurposing. Oncotarget 2017 Dec 19;9(4):4758-4772. PMID 29435139.
# The cells were obtained from University of North Carolina (UNC), Pediatric Preclinical Testing Program (PPT), and Coriell Institute (CI). qHTS viability in 3D culture: Cells were assayed in phenol red-free growth media at a density of 1,000 cells/well, with the exception of Daoy, and SH-N-SH which were assayed at 1,500 cells/ well. Thirty muL of cells were dispensed into 384-well, ULA, round bottom plates (Corning) using a Multidrop dispenser. Plates were spun down at 1,000 rpm for 1 min and incubated at 37 degrees C, 5% CO2, under a humidified atmosphere for either 24 (Daoy) or 48 hours (all other cell lines) to allow spheroid formation. Ninety-two nanoliter of compounds and controls (neutral control DMSO or positive control bortezomib at final concentrations of 0.5 µM) were subsequently transferred via GNF Pintool. Plates were sealed using a breathable seal (Diversified Biotech, Dedham, MA) and incubated for 72 hours at 37 degrees C. Spheroid viability was first determined by high-content imaging using Hoechst 33342 and Propidium Iodide (PI, ThermoFisher Scientific), followed by addition of CellTiter-Glo 3D (Promega). Specifically, 3 µL/well of PBS containing a 1:500 dilution of both dyes was dispensed using Multidrop. Dyes were incubated for 1 hour before imaging using the Celigo Image Cytometer. Then, 20 µl of CellTiter-Glo 3D were added per well. Plates were incubated for 30 min at RT on a VWR microplate shaker (300 rpm) and analyzed for luminescence intensity using a ViewLux High-throughput CCD imager equipped with clear filters. Image analysis was done using the Celigo Tumorsphere 1+2+3 application software as previously described. Briefly, spheroids were first identified using bright-field image segmentation, and then the fluorescent intensities of PI and Hoechst 3342 were obtained using red (EX: 531/40 nm, EM: 629/53 nm) and blue (EX: 377/50 nm, EM: 470/22 nm) filters, respectively. The data were exported to Excel, and the average fluorescent intensities were used to calculate the ratio of PI over Hoechst, which was used to quantify viability. Percent activity based on neutral and positive control bortezomib was derived.
row,SMILES,Potency
1,CC1(C)O[C@@H]2C[C@@H]3[C@H]4C[C@@H](F)C5=CC(=O)C=C[C@]5(C)[C@@]4(F)[C@@H](O)C[C@]3(C)[C@]2(C(=O)CO)O1,574 nM (active)
2,COc1c(C)c2c(c(O)c1C/C=C(\C)CCC(=O)O)C(=O)OC2,722 nM (active)
3,CC[C@]1(O)C[C@@H]2CN(CCc3c([nH]c4ccccc34)[C@@](C(=O)OC)(c3cc4c(cc3OC)N(C)[C@H]3[C@@](O)(C(=O)OC)[C@H](OC(C)=O)[C@]5(CC)C=CCN6CC[C@]43[C@@H]65)C2)C1,40.6 nM (active)
4,CC[C@H]1CN2CCc3cc(OC)c(OC)cc3[C@@H]2C[C@@H]1C[C@H]1NCCc2cc(OC)c(OC)cc21,72.2 nM (active)
5,CC(NCc1ccc2c(c1)nc(NC(=O)c1ccc(-c3cn[nH]c3)s1)n2CC(C)(C)O)C(C)(C)C (stereo unspecified),162 nM (active)
6,COC(=O)Nc1nc2ccc(Sc3ccccc3)cc2[nH]1,574 nM (active)
